Artemis inh: blocks endonuclease activity of human Artemis; recombinant Artemis, quenched FAM hairpin cleavage fluorescence; inhibition, % at 10 µM; 0.78% of 30,000 active;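 active = at 10 µM dose, at least 30% inhibition, measured as corrected fluorescence normalized to stimulator and neutral control wells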
Target sequence (Q96SD1 whole entry, looked up): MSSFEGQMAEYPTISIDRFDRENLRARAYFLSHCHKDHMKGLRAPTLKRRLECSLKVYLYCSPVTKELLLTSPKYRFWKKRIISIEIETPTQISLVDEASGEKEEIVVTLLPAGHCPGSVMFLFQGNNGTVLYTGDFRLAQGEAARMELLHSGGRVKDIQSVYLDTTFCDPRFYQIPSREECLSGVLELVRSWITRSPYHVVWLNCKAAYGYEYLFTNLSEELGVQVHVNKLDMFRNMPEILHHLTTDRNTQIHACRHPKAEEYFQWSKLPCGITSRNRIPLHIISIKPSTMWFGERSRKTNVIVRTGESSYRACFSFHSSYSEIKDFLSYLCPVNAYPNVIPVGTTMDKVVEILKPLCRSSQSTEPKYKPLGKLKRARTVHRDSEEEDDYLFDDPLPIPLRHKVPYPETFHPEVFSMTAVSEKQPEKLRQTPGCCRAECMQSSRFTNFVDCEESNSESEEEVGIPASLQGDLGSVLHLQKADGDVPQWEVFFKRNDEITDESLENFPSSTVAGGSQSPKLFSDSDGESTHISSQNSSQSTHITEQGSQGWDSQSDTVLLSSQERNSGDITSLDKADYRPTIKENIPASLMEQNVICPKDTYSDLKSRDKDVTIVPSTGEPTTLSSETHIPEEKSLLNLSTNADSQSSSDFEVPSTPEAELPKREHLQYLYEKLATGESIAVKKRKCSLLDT
* = called active by the depositor. Many of the other results were omitted from the sample, so hits are more common in it than they were.

SMILES	Artemis inh
Cc1ccc2c(c1)c(=O)c1c3n2CCN(C(=O)CCl)C3CC1 (stereo unspecified)	34*
CCOP(=O)(c1ccccc1)C1(O)CCCCC1 (stereo unspecified)	-6
CCOc1ccccc1N1CN(CC)CNC1=S	55*
CC(=O)C1=C(C)Nc2ncnn2C1c1ccc(Cl)cc1Cl (stereo unspecified)	5
Cc1ccc(NC(NC(=O)c2cccs2)C(Cl)(Cl)Cl)cc1 (stereo unspecified)	7
O=C(Nc1ccc2oc(-c3cccc4ccccc34)nc2c1)c1ncn[nH]1	32*
NC(=O)c1oc2ccc(Cl)cc2c1NC(=O)CN1CCOCC1	-6
O=C1NC(c2ccccc2)(C(F)(F)F)C(=O)N1Cc1cccnc1 (stereo unspecified)	4
O=C1CC(c2ccccc2)n2nc(NC(=O)C3CCCO3)nc2N1 (stereo unspecified)	-8
CCN(CC)c1ccc(C2CC(=O)Nc3cc(OC)c(OC)cc32)cc1 (stereo unspecified)	2
CCCc1nc2ccccc2c(=O)n1/N=C/c1ccc(O)cc1O	5
CCC(C)c1ccc(OCCCCN2CCOCC2)cc1 (stereo unspecified)	-7
COCc1cc(=O)n2[nH]c(-c3ccsc3-n3c(C)ccc3C)cc2n1	24
COc1ccc(O)c(/C=N/NC(=O)CSc2nnc(C)n2-c2ccccc2)c1	0
CCn1ncc([N+](=O)[O-])c1C(=O)N1CCCC1	-1
Nc1ccc2nc(-c3ccccn3)[nH]c2c1	45*
Cc1nn(C)c(C)c1/C=N/N=C1\CCC2C3CCc4cc(O)ccc4C3CCC12C (stereo unspecified)	-5
O=C(CSc1ncnc2c1nnn2-c1ccc(F)cc1)NCC1CCCO1 (stereo unspecified)	0
O=C(NCc1ccccn1)c1cn(CCc2ccccc2)nn1	0
CC(C)Cn1cnc2c(c(-c3ccccc3)c(-c3ccccc3)n2Cc2ccco2)c1=N	23
N#Cc1ccccc1Cn1cc(C#N)c2ccccc21	10
COc1cccc(-c2cn3nc4c(nc3n2)CCCC4)c1	36*
COC(=O)c1sc(NC(=O)C2CCCCC2C(=O)O)c(C(=O)OC)c1C (stereo unspecified)	8
O=C(N/N=C/c1ccc(-c2ccc(S(=O)(=O)Nc3ncccn3)cc2)o1)c1cc2ccccc2cc1O	33*
C(=N\N1CCN(C2c3ccccc3-c3ccccc32)CC1)/c1ccccn1	32*
SMILES	Artemis inh
O=C1NC(=O)/C(=C\c2ccccc2Oc2ccc(F)c(F)c2)S1	34*
CN(C)c1ccc(/C=N/NC(=O)CN(c2cccc(Cl)c2)S(C)(=O)=O)cc1Br	14
Clc1ccc(Cn2cc(/C=N/n3cnnc3)c3ccccc32)cc1	3
c1ccc2c(N3CCCCCC3)nc(-c3ccncc3)nc2c1	2
CCN(CCO)c1ccc(-n2c(N)c(C(=O)OC)c3nc4ccccc4nc32)cc1	-4
CCc1ccc(/C=C/C(=O)c2c(C)cc(C)[nH]c2=O)cc1	2
CCOC(=O)c1c(NC(=O)CSc2nnc3c(n2)[nH]c2ccccc23)sc2c1CCN(C)C2	42*
CCOc1ccc2nc(NC(=O)C(CCSC)NS(=O)(=O)c3cccs3)sc2c1 (stereo unspecified)	-1
CCOC(=O)c1sc(NC(=O)COC(=O)Cn2cnc3ccccc32)c(C(=O)OCC)c1C	6
Cc1ccccc1NC(=O)C1CCC(C)(C(=O)O)C1(C)C (stereo unspecified)	-6
CCOC(=O)c1cc(C#N)c(Oc2ccccc2OC)nc1-c1ccccc1	6
CSc1nnc(-c2ccccc2N=Cc2c(C)[nH]n(-c3ccc4ccccc4c3)c2=O)c(=O)[nH]1	32*
CCOC(=O)C1CSC(CC(=O)Nc2ccc(Cl)c(Cl)c2)C(=O)N1 (stereo unspecified)	-9
CCc1nc(N)c(C#N)c(-c2ccccc2OC)c1C	-1
Cc1ccc(Nc2cc(C)nc3nnnn23)cc1	-2
Cc1ccc(-c2noc(CCC(=O)N3CCCc4ccccc43)n2)cc1	12
CN1C(=O)/C(=C/c2ccccc2OCc2cccc(F)c2)NC1=S	-4
O=C(c1ccc(Cl)cc1)N1CCC(O)(CSc2ccc(Cl)cc2Cl)CC1	9
O=C(Nc1nc2ccccc2s1)C1CC(=O)N(c2ccc(Cl)cc2)C1 (stereo unspecified)	5
COC(=O)c1ccc(CSc2ncnc3c2nnn3-c2ccc(OC)cc2)o1	4
COC(=O)c1ccc(C2/C(=C(/O)c3ccc(OC)cc3)C(=O)C(=O)N2c2cc(C)on2)cc1 (stereo unspecified)	19
CCCOC(=O)/C(=C\c1ccc([N+](=O)[O-])o1)NC(=O)c1ccccc1	5
COc1ccccc1OC(=O)CN1C(=O)c2ccccc2C1=O	1
COc1ccc(S(=O)(=O)N(C)CC(=O)NCc2cccnc2)cc1C	1
CCOC(=O)c1cc(C)n(S(=O)(=O)c2ccc(C)cc2)c1C	3
SMILES	Artemis inh
O=C(c1ccc(O)cc1)c1ccc(Cl)cc1	8
CC1CC(C)CN(Cc2nc(N)nc(Nc3ccccc3)n2)C1 (stereo unspecified)	-3
CC(C)CCn1c(N2CCN(c3cccc(Cl)c3)CC2)nc2c1c(=O)[nH]c(=O)n2C	27
CCOC(=O)c1cc2c(=O)n3cccc(C)c3nc2n(CC2CCCO2)c1=NC(C)=O (stereo unspecified)	2
O=C(Nc1nc2n(n1)C(c1ccccc1)CC(c1ccc(Cl)cc1)N2)c1ccco1 (stereo unspecified)	31*
O=C(CN1C(=O)C2C3C=CC(C3)C2C1=O)N1CC=C(c2ccccc2)CC1 (stereo unspecified)	2
CN(C)/N=C/c1c(O)ccc2ccccc12	-1
CCCSC(=O)N(CC)CC(=O)Nc1c(CC)cccc1CC	-13
Cc1ccc(NCN2C(=O)c3ccccc3C2=O)c(C)c1	-9
Cc1ccc(-c2nnc(N3CCOCC3)c3ccccc23)cc1S(=O)(=O)NCC1CCCO1 (stereo unspecified)	-4
COc1cccc(/C=N\n2c(C)nnc2C)c1OC	-5
Cc1onc(-c2ccccc2)c1C(N)=O	3
Cc1ccc(-c2cc(C(F)F)n3ncc(C(=O)Nc4c(C)nn(Cc5c(Cl)cccc5Cl)c4C)c3n2)cc1	32*
Cn1c(NCc2ccccc2)cc(=O)n(C)c1=O	-8
CCNC(=O)Cn1cc(C#N)c2ccccc21	1
CC1=NOC(=O)/C1=C\c1ccc(-c2cc(Cl)ccc2Cl)o1	37*
CCOC(=O)c1[nH]c(C)c(/C=N/O)c1C	-1
CCCOC(=O)NC(CC)COC(=O)Nc1cccc(C)c1C (stereo unspecified)	2
CCN1/C(=C/c2ccc3ccccc3[n+]2CC)C=Cc2ccccc21	38*
Cc1cccc(NC(=O)CC2SC(=O)N(c3ccccc3)C2=O)c1 (stereo unspecified)	2
O=C(Cc1ccccc1)NC(Nc1cccc2ccccc12)C(Cl)(Cl)Cl (stereo unspecified)	-1
Cc1ccc(/C(O)=C2\C(=O)C(=O)N(c3cc(C)on3)C2c2cccc(Br)c2)cc1 (stereo unspecified)	12
O=C1c2ccncc2C(=O)N1Cc1cccc(Cl)c1	4
COc1ccc(N(C(=O)Cn2nnc3ccccc32)C(C(=O)NCc2ccco2)c2ccc(C)o2)cc1 (stereo unspecified)	1
COc1cccc(/C=N/Nc2nc(Nc3ccccc3)nc(-n3nc(C)cc3C)n2)c1O	96*
Cc1cc(/C=N/n2cnnc2)c(C)n1-c1cccc(Cl)c1	10
Cc1noc(C)c1CSc1nnc(-c2ccncc2)n1-c1ccc(Cl)c(Cl)c1	-8
NC(=O)c1sc2nc3c(c(-c4cccs4)c2c1N)CCCCC3	4
O=C(Nc1nc(-c2ccco2)c(-c2ccco2)s1)C1CC(=O)N(c2ccc3c(c2)OCCO3)C1 (stereo unspecified)	32*
O=C(N/N=C/c1ccc([N+](=O)[O-])o1)c1cc(-c2cccc(Br)c2)nc2ccccc12	39*

From PubChem BioAssay
